Compound activity: PubChem, National Center for Advancing Translational Sciences (NCATS)
This is a sample that favours compounds with a hit; in the whole collection about 6% have one here.
Sfp PPTase inh = blocks B. subtilis Sfp PPTase activity. Biochemical Sfp PPTase activity, qHTS. Potency, µM, for inactives: largest response in the series, negative = inhibition, most hits filed as inhibitors. hit rate 3.5% among 310,000;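 note: the enzyme is Sfp with the accession as filed and its product quenches rhodamine fluorescence; 0% = enzyme reaction without inhibitor and -100% = no enzyme wells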
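Fluorescence-quenching assay with 15 nM Sfp, 5 uM rhodamine-CoA and 12.5 uM BHQ-2-labelled ybbR peptide in pH 7.6 Hepes/MgCl2 buffer. Enzyme was pre-incubated with compound for 15 min at room temperature. Rate was taken from the 30-min fluorescence change (525/598 nm).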
Tau fluor counter = counter-screen for tau fibril formation inhibitors | AID 1463 | hit rate 0.93% among 280,000 | Potency, µM (titrated, usually from 57.7 µM), without a hit: at the highest dose activity change, negative = decrease | tau K18 P301L Alexa594 fluorescence, heparin fibrillization; note: nearly all actives have a fitted effect of over 55% in size
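Human tau K18 P301L (15 uM unlabeled, 0.24 uM Alexa 594-labeled) in 100 mM sodium acetate pH 7 with 20 uM heparin, 6 hr at 37 C. ThT 30 uM added, 1 hr ambient; Alexa 594 FP and total fluorescence read at 555/632 nm.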
VDR inh = vitamin D3 receptor (human) inhibition; VDR-SRC2-3 peptide fluorescence polarization, 2 h; Potency, µM, for the others: max response, negative = inhibition, hits mostly inhibitors; hit rate 0.93% among 400,000
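Two reagent solutions held at 4 deg C in the dark were dispensed, compounds pinned at 23 nl, and the mixture incubated 2 h at room temperature. Read-out: fluorescence polarization of VDR–SRC2-3 peptide binding.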
Tau fibril FP = tau fibrillization inhibition (FP). Potency, µM (highest dose often 57.7 µM), for the others: top-dose activity, negative = inhibition, most hits filed as inhibitors. K18 P301L tau heparin fibrillization, Alexa594 FP, 6 h. AID 1468. hit rate 0.39% among 280,000; note: nearly all actives have a fitted effect of over 55% in size
Target sequence (P10636 561-689 P618L limits assumed): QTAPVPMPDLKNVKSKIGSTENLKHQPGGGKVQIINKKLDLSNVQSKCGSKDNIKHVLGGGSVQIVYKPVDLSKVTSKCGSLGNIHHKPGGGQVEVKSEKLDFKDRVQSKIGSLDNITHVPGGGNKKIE
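Compound effects on tau fibrillization are measured by Alexa 594 fluorescence polarization (ex 555, em 632 nm). K18 P301L tau is used at 15 uM with 0.24 uM labeled tracer, and 20 uM heparin induces aggregation over 6 hr at 37 C.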
Tau ThT inhib = tau fibrillization inhibition (ThT binding); P10636; recombinant tau K18 P301L (four-repeat tau fragment), heparin-induced fibrillization, ThT fluorescence; Potency, µM (top dose mostly 57.4 µM), for inactives: top-dose activity, negative = inhibition, hits mostly inhibitors; hit rate 2.1% among 270,000; AID 1460; note: nearly all actives have a fitted effect of over 55% in size
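Recombinant human tau K18 fragment […] carrying P301L, 15 uM unlabeled plus 0.24 uM Alexa 594-labeled, was fibrillized with 20 uM heparin in 100 mM sodium acetate pH 7 for 6 hr at 37 C; 30 uM ThT fluorescence read after 1 hr.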
PLK1 PBD block = inhibitors of human PLK1 polo-box domain binding; Potency, µM, inactives show max response, negative = inhibition, usual class: inhibitors; AID 720504; hit rate 2.8% among 360,000; Plk1 PBD binding of FITC phosphopeptide, fluorescence polarization; P53350; note: series mostly up to about 57 µM; nearly all actives have a fitted effect of over 65% in size
Target sequence (P53350 whole entry, looked up, the tested form may be a part): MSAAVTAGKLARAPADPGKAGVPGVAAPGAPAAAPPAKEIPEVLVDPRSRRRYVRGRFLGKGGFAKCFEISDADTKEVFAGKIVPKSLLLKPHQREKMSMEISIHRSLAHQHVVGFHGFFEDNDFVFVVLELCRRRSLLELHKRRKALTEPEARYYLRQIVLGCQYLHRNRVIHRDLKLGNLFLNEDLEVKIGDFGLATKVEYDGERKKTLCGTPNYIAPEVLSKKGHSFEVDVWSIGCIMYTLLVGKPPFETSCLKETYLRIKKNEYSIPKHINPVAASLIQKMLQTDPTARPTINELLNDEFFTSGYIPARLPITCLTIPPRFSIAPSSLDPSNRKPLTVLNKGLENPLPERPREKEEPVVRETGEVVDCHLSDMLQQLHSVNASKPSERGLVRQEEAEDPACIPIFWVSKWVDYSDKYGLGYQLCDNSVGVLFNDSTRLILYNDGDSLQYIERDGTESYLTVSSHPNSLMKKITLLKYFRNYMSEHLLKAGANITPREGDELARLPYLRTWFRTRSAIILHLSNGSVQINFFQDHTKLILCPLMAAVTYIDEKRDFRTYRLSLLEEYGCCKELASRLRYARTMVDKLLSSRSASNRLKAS
Starred values were filed as active, the others as inactive; ? = inconclusive; . = not tested or not shown; [ ] = dose if it differs, or a comment. Calls come from the whole dose curve; as a rule, active = well fitted curve in the direction sought with a large enough effect; inconclusive = small, poorly fitted or top-dose-only effect, or another doubt; inactive = no such curve, though single readings can be large; an effect the other way counts as inactive or inconclusive. Unless noted, % is set by controls: 0 for no effect and ±100 for the full control effect; potency is the fitted concentration of half-maximal effect.

SMILES	Sfp PPTase inh	Tau fluor counter	VDR inh	Tau fibril FP	Tau ThT inhib	PLK1 PBD block
N#CC(CC(=O)OCc1ccccc1)NC(=O)OCc1ccccc1 (stereo not given)	.	.	.	.	.	9%
COc1cc(/C=C2\SC(=S)N(CC(=O)O)C2=O)ccc1OC(=O)c1ccco1	-16%	.	-28%	.	.	-9%
Cc1ccc(/C=N/n2c(C3CCCCC3)n[nH]c2=S)cc1	50µM*	.	-14%	.	.	?
O=C(Cc1nc2ccccc2[nH]1)N/N=C/c1ccccc1	3%	-3%	?	3%	-5%	27µM*
CSc1oc(-c2ccco2)nc1S(=O)(=O)c1ccc(F)cc1	79µM*	-17%	-1%	-3%	-16%	-11%
O=c1cc(-c2ccc(O)cc2)oc2cc(O)c([C@@H]3O[C@H](CO)[C@@H](O)[C@H](O)[C@H]3O)c(O)c12	6%	.	-6%	.	.	7%
COC(=O)c1ccc(/C=N/NC(=S)NC(C)C)cc1	13%	5%	25µM*	3%	1%	13µM*
Cc1cc(C)c2c(=O)cc(C(=O)Nc3sc4c(c3C#N)CCCC4)oc2c1	.	-18%	12%	9%	?	.
O=C1N2CCCc3cccc(c32)C12Nc1ccccc1S2 (stereo not given)	50µM*	-9%	6%	-1%	-6%	24µM*
CCOC(=O)c1cc(S(=O)(=O)Nc2cc(C)c(Cl)cc2OC)[nH]n1	.	-25%	16%	-8%	-18%	.
O=C(NNc1nc2ccccc2s1)Nc1ccc(F)cc1	100µM*	-12%	12%	9%	?	-14%
O=c1c(C(c2c(O)nc3n(c2=O)CCS3)c2cccc3ccccc23)c(O)nc2n1CCS2	-4%	?	?	?	?	30µM*
COc1ccc(C(=O)CCS(=O)(=O)c2ccc(C)cc2)cc1	-3%	.	?	.	.	11µM*
O=[N+]([O-])c1ccc(N2CCN(C(=S)NC3CCCCC3)CC2)cc1	11%	?	-10%	0%	10µM*	-1%
Cc1[nH]c(=S)sc1Cc1ccc(Cl)c(Cl)c1	?	-23%	.	-2%	-22%	.
CCOc1ccc(-c2nc(SCC(=O)Nc3ccc4c(c3)OCCO4)c(-c3ccc(F)cc3)[nH]2)cc1	.	14µM*[quencher]	5%	-14%	-10%	.
CCN(CC)CC(O)CCCCCCCCC(=O)OC (stereo not given)	8%	-5%	-5%	2%	-8%	6%
OCC(CO)(CO)N=Cc1cc(Br)ccc1O	-7%	5%	-2%	1%	0%	-15%
COC(=O)C[C@H]1C[C@H]2c3cc(NS(=O)(=O)c4cccc(OC)c4)ccc3O[C@H]2[C@@H](CO)O1	.	.	.	.	.	-13%
COc1ccc(C(C)=NNc2ccc([N+](=O)[O-])cc2S(=O)(=O)Nc2ccccc2C(=O)O)c(OC)c1	.	.	?	.	.	21µM*
Cn1nnc2sc3c(c2c1=O)CCCC3	50µM*	-6%	-18%	-6%	-9%	?
COc1ccc(OC(C)C(=O)Nc2ccc(F)cc2F)cc1 (stereo not given)	9%	1%	3%	6%	-2%	21µM*
S=c1[nH]nc(C2CCCCC2)n1/N=C/c1ccc(Cl)cc1	?	.	-10%	.	.	30µM*
Cc1cc(C(=O)COC(=O)c2ccc[nH]c2=O)c(C)n1-c1ccc(Br)cc1	-4%	1%	-8%	3%	-8%	-8%
N=C1/C(=C/c2ccc(-c3cccc(C(=O)O)c3)o2)C(=O)N=C2SC(CC(=O)N3CCOCC3)=NN12	19%	.	19%	.	.	30µM*
SMILES	Sfp PPTase inh	Tau fluor counter	VDR inh	Tau fibril FP	Tau ThT inhib	PLK1 PBD block
Cc1nc(C(Cl)(Cl)Cl)nc2[nH]ccc(=O)c12	16%	-3%	18µM*	0%	-7%	27µM*
O=P(c1ccccc1)(c1ccccc1)c1nc(-c2ccccc2)oc1N1CCOCC1	-7%	2%	-14%	0%	1%	-11%
Cc1ccc2[nH]c(=O)c(CN(Cc3ccc4c(c3)OCO4)Cc3nnnn3Cc3ccco3)cc2c1	-9%	-15%	8%	1%	4%	-12%
CCC(C)(C)NC(=O)CN(Cc1ccccc1Cl)C(=O)CCC(=O)Nc1cc(C)ccn1	20µM*	-6%	-3%	-16%	?	-5%
CCOC(=O)OCC1OC(c2ccccc2)C=CC1OC(=O)OCC (stereo not given)	-1%	-17%[11.6 µM]	.	-2%[11.6 µM]	-10%[11.5 µM]	.
Cc1ccc(CNc2ccc3c(c2)OCO3)c(C)c1	?	?	.	?	13µM*	.
Cc1ccc(-n2ncc(Br)c(Br)c2=O)cc1	4%	-19%	-12%	?	16µM*	-15%
CCOc1ccccc1NC(=O)c1cc2c(=O)n(Cc3cccnc3)ccc2nc1C	.	-11%	2%	-2%	-4%	.
CC(C)(C)S(=O)(=O)N1C[C@H]2CC/C=C\C/C=C\2[C@@H]1CCO	.	.	.	.	.	-4%
O=C(CC1C(=O)NCCN1CC1CCCCC1)NCc1ccc(F)cc1F (stereo not given)	5%	-6%	-16%	7%[2.34 µM]	-7%	-13%
CCN1CCN(CC(O)COCC2COc3ccccc3O2)CC1 (stereo not given)	14%	-5%	-2%	0%	0%	-2%
O=C(C[C@@H]1C=C[C@H](NS(=O)(=O)c2ccccc2F)[C@@H](CO)O1)NCCCN1CCOCC1	.	.	.	.	.	2%
O=C(O)c1ccc(S(=O)(=O)c2ccccc2C(=O)O)c([N+](=O)[O-])c1	-21%	.	0%	.	.	-15%
C=CCn1c(SCC(=O)NCCC2=CCCCC2)nc2ccc(Cl)cc2c1=O	22%	-5%	?	-2%	-5%	11µM*
Cc1cccc(CSc2ncc(Cl)c(C(=O)Nc3sc4c(c3C#N)CCCC4)n2)c1	.	0%	7%	-4%	3%	.
O=C(NCCCCNC(=O)c1cccs1)c1cccs1	20%	5%	3%	6%	2%	-6%
Cc1cc(C)c2nc(NNC(=O)c3cc(=O)c4ccccc4o3)sc2c1	18µM*	?	40µM*	-10%	5µM*	-26%
COc1ccc(OC)cc1	.	.	0%	.	.	-4%
O=C(CC1SC2=NCCN2C1=O)Nc1ccc(Cl)cc1 (stereo not given)	15%	2%	11%	1%	-2%	-5%
COc1cc(C=C2C(=O)OC(C)(C)OC2=O)ccc1OCC(=O)Nc1ccccc1	18%	12%	-5%	1%	1%	19µM*
C=CCOc1c(Br)cc(/C=N/n2c(CC)n[nH]c2=S)cc1Br	79µM*	-12%	15%	6%	-24%	-17%
CC1=C(C(=O)OC(C)C)C(c2cccc([N+](=O)[O-])c2)C(C(=O)OC2CN(C(c3ccccc3)c3ccccc3)C2)=C(N)N1 (stereo not given)	35%	.	12%	.	.	.
Cc1[nH]c2ccccc2c1N=Nc1ccccc1C(=O)O	?	?	-22%	6%	?	-8%
